High-throughput results (PubChem)
Platelet DG rel: modulates dense granule release in human platelets; AID 1663; actives 0.22% (n = 300,000); human platelet-rich plasma, SFLLRN dense granule ATP release, luminescence; inhibition, %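 (compounds screened at 7.5 µM in platelet-rich plasma)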;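 active means mean replicate score, as percent of positive control, at or above 50; inconclusive means mean below 50 but at least one replicate at or above 50; inactive means mean and every replicate below 50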
VLA-4 inh: inhibition in a human VLA-4 binding assay. VLA-4 expressing cells, ligand binding flow cytometry. inhibition, % (about 7 µM as worked out from the volumes in the protocol). actives 0.2% (n = 330,000); in the data active means inhibition above about 50%
CHT allo act: allosteric activators of human choline transporter CHT. B-score at 10 µM. actives 0.49% (n = 310,000). CHT-expressing cells, membrane potential dye, choline EC20; active compounds read high; LV-AA mutant CHT in HEK293 cells. Q9GZV3;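 active means initial fluorescence not abnormally high and integrated response B-score, plate-corrected, over 3 SD above library mean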
AI-2 QS modul: Vibrio harveyi AI-2 quorum sensing modulation; Vibrio harveyi JMH597 AI-2 luminescence/OD600 ratio, 9 h; active compounds read low; strain lacks LuxN and CqsS sensors; 0 = neutral-control median; activity change, % at 7.5 µM; actives 0.4% (n = 300,000); AID 2094; in the data active means activity change below about -75%, passing the limit was not always enough; inconclusive means no clear call, values can overlap the other calls;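 further: luminescence divided by OD600 gain over 9 h not by final OD600 alone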
CHT inh: inhibits the human high affinity choline transporter | B-score at 10 µM | Q9GZV3 | actives 0.86% (n = 310,000) | AID 488975 | CHT-expressing cells, membrane potential dye, choline response; active compounds read low;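 active means B-score over 3 SD under the library average, and starting fluorescence ratio not unusually high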;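 further: choline stimulus applied at its EC90 after an EC20 pre-addition; B-score computed on integrated fluorescence ratio after choline addition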
HIF act: HIF pathway transcriptional activation; U2OS HRE-luciferase reporter, luminescence; normalized: DMSO 0%, desferrioxamine 100%; activation, % at 7.5 µM (by protocol); actives 0.32% (n = 300,000); AID 1910;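 active means mean activation of at least 10% of the iron chelator positive control signal, with at least half of replicates also reaching 10%; inconclusive means mean and replicate majority disagree about reaching 10%; inactive means mean and most replicates under 10%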
CHT act confirm: human CHT activation, confirmatory screen | AID 504833 | actives 91% (n = 2,500) | shares compounds with CHT allo act | CHT-expressing cells, membrane potential dye fluorescence (FDSS); % of choline EC20–EC90 response window; HEK293 expressing CHT LV-AA mutant; choline added at its EC20 | activation, % at 10 µM;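 active means primary screen active, with duplicate mean activation above negative control mean plus 3 SD, cut at about 11% in these data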
HEK293 MP dye: CHT activator counter-screen hit in parental HEK293 cells; shares compounds with CHT allo act; membrane potential dye fluorescence (FDSS); measured after EC20 choline addition; ratio readout change at 10 µM, hits read low; actives 62% (n = 2,500);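 active means duplicate-averaged ratio beyond 3 SD from buffer wells, up or down, though filed actives are nearly all decreases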
Of the large screens only hits and unclear results are named; the others gave an inactive call (follow-up assays come after a bar, where shown). Sampled rows, rich in hits. Any-hit rate of the full collection: about 2.2%.

O=C(OCC#CCSc1nnc(-c2cccc3ccccc23)o1)c1cccc2[nH]ccc12	none (no result: Platelet DG rel, CHT allo act, AI-2 QS modul, CHT inh, HIF act)
Cc1cccc(C)c1NC(=O)CNC(=O)c1ccc(N2CCCC2)c([N+](=O)[O-])c1	none (no result: Platelet DG rel, CHT allo act, AI-2 QS modul, CHT inh, HIF act)
Cc1ccc(N(CC(=O)N/N=C/c2cc(C)n(-c3ccccc3)c2C)S(C)(=O)=O)c(C)c1	none (no result: Platelet DG rel, HIF act) | CHT act confirm 24 | HEK293 MP dye inactive
Cc1ccn2c(NC3CCCC3)c(-c3ccccn3)nc2c1	none
N#CCCN(C(=O)COC(=O)COc1ccccc1Cc1ccccc1)c1ccccc1	none (no result: Platelet DG rel, CHT allo act, AI-2 QS modul, CHT inh, HIF act)
CCN(C[C@H]1N[C@@](C)(C(=O)OC)[C@H]2C(=O)N(C)C(=O)[C@@H]12)C(=O)Nc1ccc(C(F)(F)F)cc1	none (no result: Platelet DG rel, CHT allo act, AI-2 QS modul, CHT inh, HIF act)
CC(CC(F)(F)F)N1CCC(n2nccc2NC(=O)CCCc2ccccc2)CC1 (stereo not drawn)	none | CHT act confirm inactive | HEK293 MP dye inactive
C=C1C(=O)O[C@@]23[C@H]1CC[C@@H](C)[C@@H]2CC[C@@]1(C)O[C@@H]31	none (no result: Platelet DG rel, CHT allo act, AI-2 QS modul, CHT inh, HIF act)
O=C(Nc1ccc(S(=O)(=O)Nc2nccs2)cc1)c1nn(-c2ccc(F)cc2)ccc1=O	CHT allo act 6.3 | CHT act confirm 37 | HEK293 MP dye -36
O=C1CN(C(=O)c2ccccc2[N+](=O)[O-])C(c2ccccc2)c2cc(Br)ccc2N1 (stereo not drawn)	CHT allo act 6.7 | CHT act confirm 24 | HEK293 MP dye inactive
Cc1sc2nc(CN3CCCC3)nc(NCc3ccncc3)c2c1C	CHT allo act 6.3 | CHT act confirm 32 | HEK293 MP dye -34
CCCc1cc(-c2nc(N)ncc2-c2csc(C)n2)c(O)cc1OC	none
CC(NC(=O)COC(=O)c1c[nH]c2ccccc12)c1ccccc1 (stereo not drawn)	none (no result: Platelet DG rel, CHT allo act, AI-2 QS modul, CHT inh, HIF act)
CCOC(=O)c1cnc2c(C(F)(F)F)cccc2c1NCCCN1CCOCC1	none | CHT act confirm 43 | HEK293 MP dye -67
COc1ccc2nc(C)cc(SCC(=O)N3CCCCC3)c2c1	none | CHT act confirm 32 | HEK293 MP dye -45
O=C(Nc1ccccc1)C1=C[C@H](c2csc3ccccc23)C[C@H](OCc2ccc(CO)cc2)O1	none
Cc1ccc(NC(=O)CC2NCCNC2=O)cc1Cl (stereo not drawn)	none
CCN1C(=O)c2cccc3c(S(=O)(=O)NCCCN4CCOCC4)ccc1c23	CHT allo act 7 | CHT act confirm 59 | HEK293 MP dye -54
CCN1/C(=C\C(=S)Nc2ccccc2)Sc2ccccc21	none
Cn1c(=O)c([N+](=O)[O-])c(NCCCn2ccnc2)c2ccccc21	none | CHT act confirm 57.5 | HEK293 MP dye -55.4
O=C(COc1cccc2cccnc12)N/N=C1\SCC(=O)N1CCc1ccccc1	none
CC[n+]1c(/C=C/Nc2ccccc2)oc2ccccc21	none | CHT act confirm 41 | HEK293 MP dye -35
Cc1ccc(-c2c[n+](Cc3cccc(Cl)c3)c3n2CCC3)cc1	CHT allo act 8 | CHT act confirm 56 | HEK293 MP dye -40
Cc1cc(N2CCC(N(C)C3CCCC3)CC2)nc2cc(O)ccc12	CHT allo act 12 | CHT act confirm 31 | HEK293 MP dye -73
CCC1=Nc2ccc(Br)cc2C(c2ccccc2)N1CC(=O)OC (stereo not drawn)	CHT allo act 11 | CHT act confirm 14 | HEK293 MP dye inactive
CN1CCN(c2nc3c(c(=O)[nH]c(=O)n3C)n2CCCSc2ncccn2)CC1	CHT allo act 7.7 | CHT act confirm 46 | HEK293 MP dye -54
Cc1c2c(n3c(nc4ccccc43)c1C#N)N(CCN1CCOCC1)CC2	CHT allo act 7.9 | CHT act confirm 54 | HEK293 MP dye -46
O=C1/C(=C/c2ccc(Br)cc2)Oc2cc(O)ccc21	none
COc1ccc(C(CC(=O)NC(C)(C)C)n2cccc2)cc1 (stereo not drawn)	none
O=[N+]([O-])c1cccnc1S(=O)(=O)c1ccccc1	none
CC[n+]1c(/C=C/N(C)c2ccccc2)oc2ccccc21	none | CHT act confirm 52 | HEK293 MP dye -30
c1ccc2c(N3CCOCC3)nc(N3CCOCC3)nc2c1	CHT allo act 12 | CHT act confirm 48 | HEK293 MP dye -86
CN(C)CCn1c(NCc2ccc3c(c2)OCO3)nc2ccccc21	none
COc1ccc(C(C[N+](=O)[O-])c2c(C)[nH]n(-c3ccccc3)c2=O)cc1 (stereo not drawn)	none
Cc1ccccc1/C=C/C1=NCCN1	CHT allo act 7.2 (no result: Platelet DG rel, AI-2 QS modul, HIF act) | CHT act confirm 40 | HEK293 MP dye -38
Cc1ccc(CNC(=O)CCC(=O)n2ncc3cc(C)ccc32)cc1	none
Cc1ccc(C(C)C)c(OCc2nn(CC(=O)c3ccc(OC(F)F)cc3)c3[n+]2CCCCC3)c1	CHT allo act 9.8 | CHT act confirm inactive | HEK293 MP dye inactive
Cc1cnn(-c2cc(N/N=C/c3ccccc3)ncn2)c1	none
Cc1ccc(/C=C2\SC(=O)N(CCC(=O)N3CCN(C)CC3)C2=O)cc1	none
CC(=O)c1ccc(NC(=O)CN2C(=O)/C(=C/C=C/c3ccccc3)SC2=S)cc1	none
O=[N+]([O-])c1cccc(-c2cc3cccc[n+]3cc2-c2cccc([N+](=O)[O-])c2)c1	CHT allo act 13.6 | CHT act confirm 76.7 | HEK293 MP dye -74.8
CC[n+]1c(/C=C/c2cc([N+](=O)[O-])ccc2O)ccc2ccccc21	none | CHT act confirm 17 | HEK293 MP dye -52
CN(C)c1ccnc(Nc2ccccc2)c1C#N	CHT allo act 6.3 | CHT act confirm 52 | HEK293 MP dye -35
Cc1cccc(N2CCC(N3CCN(C4CCCCC4)C(CCO)C3)CC2)c1C (stereo not drawn)	none
CN(C)CCCOc1nc2c(c(=O)n(C)c(=O)n2C)n1C	CHT allo act 9.1 | CHT act confirm 49 | HEK293 MP dye -55
CCOc1ccc2c(c1)sc(N)[n+]2Cc1cc(C)cc2cccnc12	CHT allo act 11.2 | CHT act confirm 51.9 | HEK293 MP dye -33.6
Cc1noc(C)c1COC(=O)c1ccccc1Oc1ccccc1	none | CHT act confirm 14 | HEK293 MP dye inactive
CCn1c(C(=O)NCCCc2ccccc2)cc2sccc21	CHT allo act 6.6 | CHT act confirm 25 | HEK293 MP dye inactive
Cc1ccc(CCN2CC(C(=O)NC(C)C)CC2=O)cc1 (stereo not drawn)	none
